PubChem BioAssay (Tox21)
Unmarked numbers belong to inactive results. Inconclusive results are not listed. Where a call stands in place of a potency, no number is given. Active and inactive are the calls of the source. Unless noted, calls follow the shape of the full dose curve. Square brackets hold non-standard residues; d marks the D form. Peptide text beside a SMILES is read from it. * marks the point of attachment. Sta = CC(C)C[C@H](N)[C@@H](O)CC(=O)O; Isovaleryl = CC(C)CC(=O)*

Assays:
[1] = Nuclear factor erythroid 2-related factor 2/antioxidant responsive element (Nrf2/ARE) small molecule agonists: luciferase reporter gene qHTS assay in human keratinocytes (AID 1919969); also: nearly all actives have a fitted effect of over 35% in size; also: potency is read from the fitted curve at half-maximal effect
[2] = molecular target: Gonadotropin-releasing hormone receptor (Homo sapiens) (UniProt P30968); assay: Human gonadotropin-releasing hormone receptor (GnRHR) small molecule agonists, calcium flux assay in GnRHR-HEK293 cells (AID 1920063); also: nearly all actives have a fitted effect of over 35% in size
Chain of Gonadotropin-releasing hormone receptor (Homo sapiens) (P30968 whole entry, looked up): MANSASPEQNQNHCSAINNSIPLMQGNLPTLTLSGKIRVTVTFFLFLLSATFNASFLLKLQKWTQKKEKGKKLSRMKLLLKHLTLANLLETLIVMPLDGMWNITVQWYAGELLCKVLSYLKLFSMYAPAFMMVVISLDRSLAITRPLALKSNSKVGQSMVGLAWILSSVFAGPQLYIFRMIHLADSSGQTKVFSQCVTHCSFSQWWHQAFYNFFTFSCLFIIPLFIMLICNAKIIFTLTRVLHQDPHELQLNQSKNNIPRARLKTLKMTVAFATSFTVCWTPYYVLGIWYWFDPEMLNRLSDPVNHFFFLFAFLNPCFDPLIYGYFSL
Summary of the method: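 Fluorescence kinetics (480 nm excitation, 540 nm emission; 3 min, 1 s steps) report calcium mobilisation in human GnRHR-HEK293 cells in agonist mode. Dye incubation: 1 h, 37 C.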

[3] = molecular target: KiSS-1 receptor (Homo sapiens) (UniProt Q969F8); assay: Human kisspeptin (KISS1R) small molecule agonists, calcium flux assay in KISS1R-HEK293 cells (AID 1920064; active = well fitted activation curve with a large enough effect in the repeat runs)
Chain of KiSS-1 receptor (Homo sapiens) (Q969F8 whole entry, looked up): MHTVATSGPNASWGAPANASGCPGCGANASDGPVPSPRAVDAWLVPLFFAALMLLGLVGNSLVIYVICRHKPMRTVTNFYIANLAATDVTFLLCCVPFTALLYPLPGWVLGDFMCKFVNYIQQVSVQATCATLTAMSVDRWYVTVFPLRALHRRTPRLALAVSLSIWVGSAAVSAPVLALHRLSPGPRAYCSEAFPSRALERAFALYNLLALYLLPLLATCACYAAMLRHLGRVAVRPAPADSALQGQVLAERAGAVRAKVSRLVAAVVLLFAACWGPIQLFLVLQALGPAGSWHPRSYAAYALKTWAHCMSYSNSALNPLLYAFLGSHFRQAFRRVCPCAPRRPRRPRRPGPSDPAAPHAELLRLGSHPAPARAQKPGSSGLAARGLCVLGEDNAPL
Summary of the method: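 Measures KISS1R agonism through calcium-sensitive dye fluorescence in stably transfected HEK293 cells, read for 3 min after pin-tool compound delivery; 15-point titrations in triplicate.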

[4] = G protein-coupled receptor (GPCR) small molecule agonists, calcium flux assay: HEK293 wild type cell line counter screen (AID 1920065)
Summary of the method: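 Readout: fluorescence at 480 nm excitation/540 nm emission, sampled at 1 s intervals for 3 min. Cells had been cultured 18 h, then dye-loaded 1 h at 37 C before compound or ATP addition.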

[5] = p53 small molecule agonists, cell-based qHTS assay with human liver microsomes (AID 1963577)
Summary of the method: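 p53RE-bla cells, 4,000/well, compound added after 5 h, with human liver microsomes 0.5 mg/mL and NADPH 0.5 mg/mL final; 16 h at 37 C, then LiveBLAzer 2 h RT, fluorescence.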

[6] = p53 small molecule agonists, cell-based qHTS assay with rat liver microsomes (AID 1963578)
Summary of the method: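 p53RE-bla cells, 4,000/well, pre-incubated 5 h, then given compounds plus rat liver microsomes (0.5 mg/mL final) and NADPH (0.5 mg/mL final). Incubation 16 h at 37 C; beta-lactamase reporter read by LiveBLAzer fluorescence after 2 h at room temperature.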

[7] = p53 small molecule agonists, cell-based qHTS assay with human liver microsomes: qHTS cell viability counter screen (AID 1963579); also: nearly all actives have a fitted effect of over 45% in size
Summary of the method: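 p53RE-bla cells, 4,000/well, dosed 5 hours after plating, with human liver microsomes (0.5 mg/mL final) plus NADPH (0.5 mg/mL final), 16 hours at 37 C. Viability read as CellTiter-Glo luminescence after 30 min at room temperature.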

[8] = p53 small molecule agonists, cell-based qHTS assay with rat liver microsomes: qHTS cell viability counter screen (AID 1963580); also: nearly all actives have a fitted effect of over 45% in size
Summary of the method: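 HCT-116 p53RE-bla, 4,000 cells/well, 5 h pre-incubation; cpd + rat liver microsomes 0.5 mg/mL + NADPH 0.5 mg/mL (final); 16 h, 37 C; CellTiter-Glo, 30 min RT; luminescence.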

[9] = p53 small molecule agonists, cell-based qHTS assay: qHTS cell viability counter screen (AID 1963581); also: nearly all actives have a fitted effect of over 45% in size
Summary of the method: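 In the same plates used for the p53 bla reporter, HCT-116 cells given compounds for 16 h at 37 C received CellTiter-Glo; luminescence was recorded 30 min later at room temperature.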

[10] = molecular target: 5-hydroxytryptamine receptor 2A (Homo sapiens) (UniProt P28223); assay: 5-hydroxytryptamine receptor 2A (HTR2A) small molecule antagonists, cell-based qHTS assay (AID 1963586); also: nearly all actives have a fitted effect of over 45% in size
Chain of 5-hydroxytryptamine receptor 2A (Homo sapiens) (P28223 whole entry, looked up): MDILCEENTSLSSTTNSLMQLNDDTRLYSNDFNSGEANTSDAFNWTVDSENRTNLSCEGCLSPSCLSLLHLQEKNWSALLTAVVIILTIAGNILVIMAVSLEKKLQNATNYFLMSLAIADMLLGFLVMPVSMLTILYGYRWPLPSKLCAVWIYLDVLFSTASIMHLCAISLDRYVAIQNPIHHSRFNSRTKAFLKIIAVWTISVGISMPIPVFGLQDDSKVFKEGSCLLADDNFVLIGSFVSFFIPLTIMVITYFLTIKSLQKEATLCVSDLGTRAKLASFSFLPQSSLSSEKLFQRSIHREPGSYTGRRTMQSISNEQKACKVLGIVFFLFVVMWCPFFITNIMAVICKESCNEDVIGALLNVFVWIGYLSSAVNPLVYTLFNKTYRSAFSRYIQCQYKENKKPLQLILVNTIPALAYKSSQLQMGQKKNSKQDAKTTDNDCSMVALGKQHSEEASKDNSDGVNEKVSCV
Summary of the method: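 Antagonist-mode intracellular calcium assay: DOI (4 nM) added after 5 min compound pre-incubation at room temperature to dye-loaded HTR2A-CHO cells. Fluorescence followed for 3 min, sampled every second.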

[11] = molecular target: 5-hydroxytryptamine receptor 2A (Homo sapiens) (UniProt P28223); assay: 5-hydroxytryptamine receptor 2A (HTR2A) small molecule agonists, cell-based qHTS assay (AID 1963587); also: nearly all actives have a fitted effect of over 30% in size
Summary of the method: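 Kinetic calcium-flux fluorescence (2 min, 1 sec intervals) after compound addition in agonist mode. HTR2A-CHO cells were cultured 18 h, then dye-loaded 1 h at 37 C.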

[12] = molecular target: Muscarinic acetylcholine receptor M1 (Homo sapiens) (UniProt P11229); assay: Cholinergic receptor muscarinic 1 (CHRM1) small molecule agonists, cell-based qHTS assay (AID 1963589); also: nearly all actives have a fitted effect of over 35% in size
Chain of Muscarinic acetylcholine receptor M1 (Homo sapiens) (P11229 whole entry, looked up): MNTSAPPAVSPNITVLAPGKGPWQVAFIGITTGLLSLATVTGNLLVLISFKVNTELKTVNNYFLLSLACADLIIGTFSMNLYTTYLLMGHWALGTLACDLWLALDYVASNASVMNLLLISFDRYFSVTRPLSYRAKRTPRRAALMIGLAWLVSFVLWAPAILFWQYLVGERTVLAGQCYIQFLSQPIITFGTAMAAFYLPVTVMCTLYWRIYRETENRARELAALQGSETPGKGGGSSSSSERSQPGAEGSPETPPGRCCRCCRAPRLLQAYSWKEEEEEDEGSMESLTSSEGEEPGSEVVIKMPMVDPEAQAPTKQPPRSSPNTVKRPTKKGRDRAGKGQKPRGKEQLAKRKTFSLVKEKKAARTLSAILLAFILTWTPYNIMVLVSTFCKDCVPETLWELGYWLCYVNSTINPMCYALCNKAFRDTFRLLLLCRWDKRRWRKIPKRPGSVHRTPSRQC
Summary of the method: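 Each compound was tested at 15 concentrations across three independent runs on dye-loaded CHO cells stably expressing human CHRM1, reading intracellular calcium fluorescence kinetically at 1 sec intervals.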

[13] = cAMP Responsive Elements (CRE) small molecule agonists, cell-based qHTS assay (AID 1963590)
Summary of the method: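 Cell line: CRE-bla HEK 293T; medium DMEM/10% dialyzed FBS/0.1 mM NEAA/1 mM pyruvate/25 mM HEPES; 3 h compound exposure; beta-lactamase FRET readout after 2 h substrate loading at RT.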

[14] = cAMP Responsive Elements (CRE) small molecule antagonists, cell-based qHTS assay (AID 1963591; active = well fitted inhibition curve with a large enough effect in the signal ratio in the repeat runs, not every such curve was filed as active; the % refers to the signal ratio)
Summary of the method: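 Inhibition of NKH477-driven (0.25 uM final) CRE-beta-lactamase signal in HEK293T cells, 3 h compound exposure at 37 °C, detected by FRET substrate fluorescence.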

[15] = molecular target: Beta-2 adrenergic receptor (Homo sapiens) (UniProt P07550); assay: Adrenergic beta2 receptor (ADRB2) small molecule agonists, cell-based qHTS assay (AID 1963593);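 also: CHO cells stably overexpressing human ADRB2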
Chain of Beta-2 adrenergic receptor (Homo sapiens) (P07550 whole entry, looked up): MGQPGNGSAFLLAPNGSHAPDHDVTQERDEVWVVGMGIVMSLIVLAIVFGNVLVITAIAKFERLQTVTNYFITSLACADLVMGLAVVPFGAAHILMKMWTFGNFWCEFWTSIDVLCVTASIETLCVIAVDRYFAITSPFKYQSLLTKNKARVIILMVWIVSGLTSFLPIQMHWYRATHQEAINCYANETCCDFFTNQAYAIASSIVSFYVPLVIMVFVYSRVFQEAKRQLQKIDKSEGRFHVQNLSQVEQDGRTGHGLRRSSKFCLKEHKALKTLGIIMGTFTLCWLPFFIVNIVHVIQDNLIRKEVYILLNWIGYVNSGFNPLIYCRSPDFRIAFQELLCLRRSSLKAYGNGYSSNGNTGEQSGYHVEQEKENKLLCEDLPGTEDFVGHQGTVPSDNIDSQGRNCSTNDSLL
Summary of the method: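 CHO cells stably over-expressing ADRB2 were plated overnight at 37C, then dosed with compounds plus a stimulation mix containing 100uM IBMX and 25uM Ro-20-1724 for 0.5hr at room temperature. cAMP was measured by HTRF competition, 1hr.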

[16] = molecular target: D(2) dopamine receptor (Homo sapiens) (UniProt P14416); assay: Dopamine D2 receptor (DRD2) small molecule agonists, cell-based qHTS assay (AID 1963594); also: nearly all actives have a fitted effect of over 35% in size
Chain of D(2) dopamine receptor (Homo sapiens) (P14416 whole entry, looked up): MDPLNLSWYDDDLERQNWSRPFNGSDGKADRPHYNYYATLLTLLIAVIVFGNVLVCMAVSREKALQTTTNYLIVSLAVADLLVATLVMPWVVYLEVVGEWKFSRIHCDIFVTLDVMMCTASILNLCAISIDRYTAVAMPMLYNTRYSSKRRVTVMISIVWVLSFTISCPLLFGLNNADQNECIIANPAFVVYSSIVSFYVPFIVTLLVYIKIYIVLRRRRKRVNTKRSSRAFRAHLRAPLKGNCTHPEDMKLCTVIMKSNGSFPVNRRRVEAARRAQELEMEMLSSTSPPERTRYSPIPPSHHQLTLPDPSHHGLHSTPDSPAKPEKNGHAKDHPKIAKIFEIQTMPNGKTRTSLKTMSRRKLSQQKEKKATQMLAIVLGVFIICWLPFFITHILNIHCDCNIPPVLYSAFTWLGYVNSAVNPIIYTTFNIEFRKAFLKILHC
Summary of the method: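 cAMP accumulation in DRD2-HEK293 cells measured by HTRF after 1 h detection; compounds added 10 min before NKH477 (200nM […]) forskolin-analogue stimulation, 30 min at room temperature, with Ro20-1724 present at 0.1 mM final.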

[17] = p53 small molecule agonists, cell-based qHTS assay (AID 1963582; active = well fitted activation curve with a large enough effect in the signal ratio in the repeat runs, not every such curve was filed as active; the % refers to the signal ratio)
Summary of the method: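 Compounds are pin-transferred in DMSO onto p53RE-bla cells and incubated 16 h at 37 C. The B/G FRET beta-lactamase substrate is then applied for 2 h at RT and fluorescence recorded.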

[18] = molecular target: Muscarinic acetylcholine receptor M1 (Homo sapiens) (UniProt P11229); assay: Cholinergic receptor muscarinic 1 (CHRM1) small molecule antagonists, cell-based qHTS assay (AID 1963588); also: nearly all actives have a fitted effect of over 40% in size
Summary of the method: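 CHRM1-CHO calcium-flux assay, antagonist mode. Cells were seeded 18 h, dye-loaded 1 h at 37 C and given compound for 5 min at RT, then acetylcholine was added at 50nM. FDSS fluorescence was read 3 min; 15 concentrations, three runs.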

[19] = molecular target: D(2) dopamine receptor (Homo sapiens) (UniProt P14416); assay: Dopamine D2 receptor (DRD2) small molecule antagonists, cell-based qHTS assay (AID 1963595; active = well fitted inhibition curve with a large enough effect in the signal ratio in the repeat runs, with a control signal flat; the % refers to the signal ratio)
Summary of the method: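 Human DRD2 antagonist qHTS measuring cAMP by HTRF. The cells are exposed to compound for 10 min, then to NKH477 (200 nM) and quinpirole (12 nM) for 30 min at RT, with Ro20-1724 (0.1 mM) present throughout.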

[20] = molecular target: Beta-2 adrenergic receptor (Homo sapiens) (UniProt P07550); assay: Adrenergic beta2 receptor (ADRB2) small molecule antagonists, cell-based qHTS assay (AID 1963592); also: series mostly up to about 92 µM; nearly all actives have a fitted effect of over 50% in size
Summary of the method: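 Cells (CHO, stable ADRB2 overexpression) incubated 18-20hr at 37C; compounds added from DMSO; agonist mix (1nM isoproterenol, 100uM IBMX, 25uM Ro-20-1724) added; 0.5hr RT; d2-cAMP and anti-cAMP-cryptate added; 1hr RT; 665/615 nm read.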

SMILES	Potency [1]	Potency [2]	outcome [3]	outcome [4]	Potency [5]	Potency [6]	Potency [7]	Potency [8]	Potency [9]	Potency [10]	Potency [11]	Potency [12]	Potency [13]	Potency [14]	Potency [15]	Potency [16]	Potency [17]	Potency [18]	Potency [19]	Potency [20]
CN(C)c1ccc(C(c2ccccc2)c2ccc(N(C)C)cc2)cc1	inactive	inactive	inactive	inactive	inactive	inactive	inactive	inactive	inactive	inactive	inactive	inactive	inactive	inactive	inactive	inactive	–	–	–	–
CN(C)CCN(Cc1ccsc1)c1ccccn1	inactive	inactive	inactive	inactive	inactive	inactive	inactive	inactive	inactive	–	inactive	inactive	inactive	–	inactive	inactive	inactive	inactive	inactive	–
CC(=O)Nc1ccc(S(=O)(=O)Nc2cc(C)on2)cc1	inactive	inactive	inactive	inactive	inactive	inactive	inactive	inactive	inactive	inactive	inactive	inactive	inactive	inactive	–	–	inactive	inactive	inactive	–
CCN(CCC#N)c1ccc(N=Nc2ccc([N+](=O)[O-])cc2)cc1	inactive	inactive	inactive	inactive	inactive	inactive	inactive	inactive	inactive	inactive	inactive	inactive	inactive	inactive	–	inactive	–	inactive	inactive	inactive
Cc1c(C)c([N+](=O)[O-])c(C(C)(C)C)c([N+](=O)[O-])c1C	inactive	inactive	inactive	inactive	inactive	inactive	inactive	inactive	inactive	inactive	inactive	inactive	inactive	inactive	–	inactive	–	inactive	inactive	inactive
CC(C)=CCC/C(C)=C/CC/C(C)=C/C(=O)OCC(=O)[C@@]1(O)CC[C@H]2[C@@H]3CCC4=CC(=O)C=C[C@]4(C)[C@H]3[C@@H](O)C[C@@]21C	inactive	inactive	inactive	inactive	inactive	inactive	inactive	inactive	inactive	inactive	inactive	inactive	inactive	inactive	–	inactive	–	–	–	inactive
CCCCCCCCCCCCC	inactive	inactive	inactive	inactive	inactive	inactive	inactive	inactive	inactive	inactive	inactive	inactive	inactive	–	–	inactive	inactive	inactive	inactive	inactive
COc1cc2c(cc1OC)C(=O)CC2	inactive	inactive	inactive	inactive	inactive	inactive	inactive	inactive	inactive	inactive	inactive	inactive	inactive	inactive	–	–	inactive	inactive	inactive	inactive
CCCCNc1c(C(=O)OCC)c(C)nc2c1cnn2CC	inactive	inactive	inactive	inactive	inactive	inactive	inactive	inactive	inactive	inactive	inactive	inactive	–	–	inactive	inactive	inactive	inactive	inactive	inactive
CC(C)(C)C(=O)/C=C/c1ccc(Cl)cc1	54.5 µM (active)	inactive	inactive	inactive	inactive	inactive	inactive	inactive	inactive	inactive	inactive	inactive	–	inactive	inactive	inactive	inactive	inactive	inactive	inactive
C=CCc1ccccc1OCC(O)CNC(C)C (stereo unspecified)	inactive	inactive	inactive	inactive	inactive	inactive	inactive	inactive	inactive	inactive	inactive	inactive	inactive	inactive	–	inactive	inactive	–	inactive	–
C[Si]1(C)O[Si](C)(C)O[Si](C)(C)O1	inactive	inactive	inactive	inactive	inactive	inactive	inactive	inactive	inactive	inactive	inactive	inactive	inactive	inactive	–	inactive	inactive	inactive	inactive	inactive
Cc1c(NC(C)C)c(=O)n(-c2ccccc2)n1C	inactive	inactive	inactive	inactive	inactive	inactive	inactive	inactive	inactive	inactive	inactive	inactive	inactive	inactive	–	inactive	inactive	inactive	inactive	inactive
CC(C)CC(=O)N[C@H](C(=O)N[C@H](C(=O)N[C@@H](CC(C)C)[C@@H](O)CC(=O)N[C@@H](C)C(=O)N[C@@H](CC(C)C)[C@@H](O)CC(=O)O)C(C)C)C(C)C (Isovaleryl-VV[Sta]A[Sta]-OH)	inactive	inactive	inactive	inactive	inactive	inactive	inactive	inactive	inactive	–	–	–	inactive	inactive	–	inactive	inactive	–	inactive	inactive
CC(=O)Oc1ccc(C2(c3ccc(OC(C)=O)cc3)C(=O)Nc3ccccc32)cc1	0.266 µM (active)	inactive	inactive	inactive	inactive	inactive	–	inactive	inactive	inactive	–	inactive	inactive	–	inactive	inactive	–	inactive	inactive	inactive
